Our source for the growth values is PubChem BioAssay (NCI).

Molecules are shown by their SMILES. This is part of a sample that, as a whole, favours compounds with a hit. Of some 83,000 tested, about 20% had one in any assay.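 In brief: 96-well plates, 48 h treatment, single concentration, percent growth endpoint.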 A number with no mark means an inactive call. Active and inactive are the calls of the source. Rule for the calls: active = growth percent below 10; inactive = the rest.

Test systems include SR leukemia; RPMI-8226 leukemia; OVCAR-8 ovarian; OVCAR-5 ovarian; SK-OV-3 ovarian; IGROV1 ovarian; OVCAR-3 ovarian; HS 578T breast; NCI/ADR-RES ovarian; T-47D breast; MDA-MB-435 melanoma; SW-620 colon; MCF7 breast; HCT-116 colon; HCC-2998 colon; KM12 colon; BT-549 breast; OVCAR-4 ovarian.
Holding throughout (experiment): NCI-60 one-dose screen, 48 h (100 = growth as untreated, 0 = no growth, -100 = all killed)
What all share (settings): 10 µM unless noted

`CC1c2ccccc2N(S(=O)(=O)c2ccccc2)C1C` (stereo not drawn): the growth in the test on SR leukemia is 34.8%; in the test with RPMI-8226 leukemia, 91.9%; with OVCAR-8 ovarian, 103%; with OVCAR-5 ovarian, 108%; with SK-OV-3 ovarian, 91.2%; with IGROV1 ovarian, 92.4%. In addition, the growth in the test on OVCAR-3 ovarian is 98.1%; in the test with HS 578T breast, 92.7%; with NCI/ADR-RES ovarian it was 70.4%; with T-47D breast it was 102%; with MDA-MB-435 melanoma, 6.95% (active); in the test on SW-620 colon, 72.7%. For the same molecule, the growth is 78.5% in the test on MCF7 breast, 86.2% in the test on HCT-116 colon, 101% in the test with HCC-2998 colon and 60% in the test with KM12 colon.

With `O=C(N/N=C\c1ccccc1O)C1CC1`, the growth was 104% with SR leukemia; 107% in the test on RPMI-8226 leukemia; 93.5% in the test on OVCAR-8 ovarian; 117% in the test on OVCAR-5 ovarian; 101% in the test on SK-OV-3 ovarian; 95% in the test on IGROV1 ovarian. Moreover, the growth in the test with OVCAR-3 ovarian is 102%; with HS 578T breast it was 115%; with NCI/ADR-RES ovarian it was 92.8%; in the test on T-47D breast, 86.8%; in the test with BT-549 breast, 112%; in the test on MDA-MB-435 melanoma, 112%. Moreover, the growth is 108% in the test with SW-620 colon, 102% in the test with MCF7 breast, 107% in the test with HCT-116 colon and 100% in the test with KM12 colon.

Consider `CC1(n2nnnc2N2CCCN(c3ncccc3N)CC2)CCC1`, for which the growth in the test with SR leukemia is 79.1%; with RPMI-8226 leukemia, 104%; in the test with OVCAR-8 ovarian, 102%; with OVCAR-5 ovarian, 98.7%; with OVCAR-4 ovarian it was 97.2%; in the test with IGROV1 ovarian, 99.7%. Also, the growth was 106% with OVCAR-3 ovarian; 97.5% in the test on HS 578T breast; 103% with NCI/ADR-RES ovarian; 101% in the test with T-47D breast; 99.4% with BT-549 breast; 99.5% with MDA-MB-435 melanoma. Also, the growth in the test on MCF7 breast was 95.5%; in the test on HCT-116 colon it was 84.1%; in the test with HCC-2998 colon it was 108%; in the test with KM12 colon, 102%.

Consider `N#CC1C(=N)Cc2ccccc2-c2ccccc21` (stereo not drawn), for which the growth is 26.7% in the test with SR leukemia; 52.3% in the test with RPMI-8226 leukemia; 63.1% in the test with OVCAR-8 ovarian; 88.3% in the test on OVCAR-5 ovarian; 66.7% with SK-OV-3 ovarian; 45.7% in the test on IGROV1 ovarian. Besides, the growth is 41.6% in the test on OVCAR-3 ovarian; 36.5% with HS 578T breast; 1.44% (active) in the test on NCI/ADR-RES ovarian; 60.9% with T-47D breast; 41.5% in the test on BT-549 breast; -23.8% (active) in the test with MDA-MB-435 melanoma. For the same molecule, the growth in the test on SW-620 colon was 19.2%; in the test on MCF7 breast, 31.4%; with HCT-116 colon, 33.1%; in the test on HCC-2998 colon, 86.8%; in the test with KM12 colon, 18%.

For the molecule `COc1cc2[nH]c(C(=O)c3cc(OC)c(OC)c(OC)c3)c(N)c2cc1C#CC1CC1`, the growth in the test with SR leukemia is 13.4%; with RPMI-8226 leukemia, 47.6%; with OVCAR-8 ovarian, 55.7%; in the test on OVCAR-5 ovarian, 38.4%; in the test on SK-OV-3 ovarian, 32.4%; in the test with IGROV1 ovarian, 42.1%. Further, the growth in the test with OVCAR-3 ovarian is 2.8% (active); in the test with HS 578T breast, -1.8% (active); with NCI/ADR-RES ovarian it was 27.7%; in the test with T-47D breast it was 32.8%; in the test on MDA-MB-435 melanoma, 2.06% (active); in the test on SW-620 colon, 22.5%. For the same molecule, the growth in the test with MCF7 breast was 17.6%; in the test on HCT-116 colon, 19.1%; in the test on HCC-2998 colon it was 66.1%; with KM12 colon, 18%.

For `Cn1cc(-c2nc(-c3c[nH]c4ncccc34)cs2)c2cc(F)ccc21`, the growth in the test on SR leukemia is 13.7%; with RPMI-8226 leukemia, 36.4%; in the test with OVCAR-8 ovarian, 51.4%; in the test with OVCAR-5 ovarian it was 21.4%; in the test on SK-OV-3 ovarian, 55.9%; in the test on IGROV1 ovarian, 26.5%. Further, the growth in the test with OVCAR-3 ovarian was 21%; with HS 578T breast, 66.8%; with NCI/ADR-RES ovarian, 8.92% (active); with T-47D breast, 24.3%; in the test on BT-549 breast, 58%; with MDA-MB-435 melanoma it was 0.641% (active). Further, the growth is 31.8% in the test on SW-620 colon; 7.84% (active) in the test with MCF7 breast; 20.3% in the test with HCT-116 colon; 20.5% in the test with HCC-2998 colon; -12.7% (active) in the test on KM12 colon.

As to `O=C(NC1=CC(=O)c2ccccc2C1=O)c1ccccc1`, the growth in the test with SR leukemia is -0.906% (active); in the test on RPMI-8226 leukemia, 4.25% (active); with OVCAR-8 ovarian, 22.4%; in the test on OVCAR-5 ovarian, 42.2%; in the test on SK-OV-3 ovarian it was 32%; in the test on IGROV1 ovarian, -30.1% (active). For the same molecule, the growth with OVCAR-3 ovarian was -82.5% (active); with HS 578T breast, 25.3%; in the test with NCI/ADR-RES ovarian, 16.6%; in the test on T-47D breast, -45.6% (active); in the test with MDA-MB-435 melanoma, 2.96% (active); in the test on SW-620 colon, -56.2% (active). Moreover, the growth in the test with MCF7 breast is 14.3%; in the test on HCT-116 colon, -69% (active); with HCC-2998 colon it was 32.3%; in the test with KM12 colon, 11.2%.

As to `O=C(O)c1cccc2c1Cc1cc([N+](=O)[O-])ccc1-2`, the growth is 89% with SR leukemia; 100% with RPMI-8226 leukemia; 108% with OVCAR-8 ovarian; 106% in the test on OVCAR-5 ovarian; 107% in the test with SK-OV-3 ovarian; 92.3% in the test on IGROV1 ovarian. Also, the growth is 115% in the test with OVCAR-3 ovarian; 95% with HS 578T breast; 100% in the test on NCI/ADR-RES ovarian; 106% in the test on T-47D breast; 108% in the test with MDA-MB-435 melanoma; 103% in the test on SW-620 colon. The growth with MCF7 breast is 102%; in the test on HCT-116 colon it was 97.5%; in the test on HCC-2998 colon, 101%; in the test on KM12 colon, 109%.

For the molecule `Cc1cc(Nc2ccc(F)cc2)nc(N2CCN(c3ccnc4cc(Cl)ccc34)CC2)n1`, the growth was 2.7% (active) in the test on SR leukemia; 12.5% in the test with RPMI-8226 leukemia; 31.9% in the test on OVCAR-8 ovarian; 8.2% (active) in the test with OVCAR-5 ovarian; 46.8% in the test with SK-OV-3 ovarian; 31.6% in the test on IGROV1 ovarian. The growth is 24.1% in the test with OVCAR-3 ovarian; 39.3% with HS 578T breast; 13.5% in the test with NCI/ADR-RES ovarian; 10.8% in the test with T-47D breast; 13.2% in the test on MDA-MB-435 melanoma; 23.1% with SW-620 colon. Further, the growth in the test with MCF7 breast is 9.35% (active); with HCT-116 colon, 4.86% (active); with HCC-2998 colon, 25.8%; with KM12 colon, 21.6%.

As for `CC(=O)O[C@H]1CC[C@@]2(C)C(=CC[C@@H]3[C@@H]2CC[C@]2(C)C(=O)N(O)C(=O)C[C@@H]32)C1`, the growth in the test with SR leukemia is 74.8%; in the test on RPMI-8226 leukemia, 52.8%; with OVCAR-8 ovarian it was 101%; in the test on OVCAR-5 ovarian it was 98.9%; in the test on SK-OV-3 ovarian, 93.2%; in the test on IGROV1 ovarian it was 83.3%. In addition, the growth with OVCAR-3 ovarian was 102%; with HS 578T breast, 106%; with NCI/ADR-RES ovarian, 100%; in the test on T-47D breast, 87.1%; in the test on BT-549 breast, 91.9%; in the test on MDA-MB-435 melanoma it was 104%. Besides, the growth in the test with SW-620 colon is 72.6%; with MCF7 breast, 76%; with HCT-116 colon it was 76.3%; with HCC-2998 colon it was 78.1%; with KM12 colon, 71.8%.
